Assay [1] in a line: ATG_M_32_CIS: Attagene CIS-FACTORIAL HepG2 Assay for M32 Transcription Factor (Internal Marker) (AID 2282949).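 Note: background control marker of the multiplexed CIS panel rather than a real target.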 The following applies: HepG2 Attagene cis-factorial M32 reporter, mRNA; actives raise or lower the signal. The procedure, abridged: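 HepG2 transfectants (cis-regulated reporter transcription units) dosed 24 h. Reporter mRNA by RT-PCR plus CE, analysed as gain or loss relative to DMSO.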

The nature of assay [2]: ATG_M_06_CIS: Attagene CIS-FACTORIAL HepG2 Assay for M06 Transcription Factor (Internal Marker) (AID 2282950). The following applies: HepG2 Attagene CIS-FACTORIAL M06 internal marker reporter; actives raise or lower the signal. The procedure, abridged: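 Steps: transfect HepG2 with multiplexed cis-element reporter constructs; dose chemical 24 h; extract RNA with DNase treatment; reverse-transcribe, PCR-amplify, 6-FAM label, HpaI digest; separate fragments by capillary electrophoresis. Activity fitted both directions versus DMSO.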

The target in assay [3] is Hypoxia-inducible factor 1-alpha (Homo sapiens) (UniProt Q16665). Briefly: ATG_HIF1a_CIS: Attagene CIS-FACTORIAL HepG2 Assay for human Hypoxia Inducible Factor 1 (HIF1A) (AID 2282951). The following applies: HepG2 Attagene cis-factorial HIF1a reporter transcription; actives raise or lower the signal. The procedure, abridged:
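Activity is fitted in both directions relative to DMSO. Reporter transcripts are read by RT-PCR, fluorescent primer extension and capillary electrophoresis after 24 h chemical treatment. The cells are HepG2 carrying transiently transfected cis-element-driven reporter units responding to endogenous factors.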

Assay [4] concerns the target Hepatocyte nuclear factor 6 (Homo sapiens) (UniProt Q9UBC0). Nature of the assay: ATG_HNF6_CIS: Attagene CIS-FACTORIAL HepG2 Assay for human Hepatocyte Nuclear Factor 6 (HNF6) (AID 2282952). The following applies: HepG2 Attagene cis-factorial HNF6 reporter transcription; actives raise or lower the signal. The procedure, abridged:
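First, HepG2 cells were transfected with the multiplexed cis reporter library and dosed with chemical for 24 h. Next, RNA was reverse-transcribed, PCR-amplified and fluorescently labelled. Finally, HpaI-digested fragments were read by capillary electrophoresis.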

The target of assay [5] is Heat shock factor protein 1 (Homo sapiens) (UniProt Q00613). Nature of the assay: ATG_HSE_CIS: Attagene CIS-FACTORIAL HepG2 Assay for human Heat Shock Transcription Factor 1 (HSE) (AID 2282953). The settings on record: HepG2 HSE cis-reporter, Attagene RNA transcription; actives raise or lower the signal. The method, boiled down:
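Cells were transfected with cis-element-driven reporter constructs, dosed for 24 h, then total RNA was reverse-transcribed and reporter cDNA amplified, FAM-labelled and digested with HpaI. Fragments were resolved by capillary electrophoresis; gain or loss was fitted against DMSO.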

Assay [6] is described as follows: ATG_MRE_CIS: Attagene CIS-FACTORIAL HepG2 Assay for human Metal Responsive Element (MRE) (AID 2282954). The settings on record: HepG2 MRE cis-reporter transcription, Attagene multiplex; actives raise or lower the signal. The procedure, abridged: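 Measured here is mRNA induction from an MRE cis-element reporter in HepG2 after 24 h, quantified by fluorescence of labelled RT-PCR products on capillary electrophoresis; gain- and loss-of-signal fits use DMSO as baseline.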

Assay [7] is described as follows: ATG_PBREM_CIS: Attagene CIS-FACTORIAL HepG2 Assay for human Phenobarbital-responsive Enhancer Module (PBREM) (AID 2282955). The following applies: HepG2 PBREM cis-reporter, Attagene multiplexed transcription; actives raise or lower the signal. The method, boiled down:
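Endogenous transcription factor activity was read from reporter transcripts in transiently transfected human HepG2 liver cells after 24 h dosing. RT-PCR products were fluorescently labelled, HpaI-cut and sized by capillary electrophoresis; activity fitted bidirectionally against DMSO baseline.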

The target of assay [8] is Paired box protein Pax-6 (Homo sapiens) (UniProt P26367). Briefly: ATG_Pax6_CIS: Attagene CIS-FACTORIAL HepG2 Assay for human Paired Box 6 (PAX6) (AID 2282956). The following applies: HepG2 CIS-FACTORIAL PAX6 reporter transcription, RNA readout; actives raise or lower the signal. The method, boiled down:
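DMSO-referenced bidirectional fits of reporter mRNA fluorescence; HepG2 with transient cis-promoter MRTUs, 24 h post-dose, RT-PCR plus capillary electrophoresis detection.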

The nature of assay [9]: ATG_PXRE_CIS: Attagene CIS-FACTORIAL HepG2 Assay for human Pregnane X Receptor Element (PXRE) (AID 2282957). The settings on record: HepG2 Attagene CIS-FACTORIAL PXRE reporter, mRNA; actives raise or lower the signal. The procedure, abridged: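 After a 24 h chemical incubation, total RNA from transfected HepG2 cells was reverse-transcribed and reporter cDNA amplified, FAM-labeled, HpaI-digested and sized by capillary electrophoresis. DMSO served as baseline for bidirectional curve fitting.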

Assay [10] in a line: ATG_PPRE_CIS: Attagene CIS-FACTORIAL HepG2 Assay for human Peroxisome Proliferator-activated Response Element (PPRE) (AID 2282958). The settings on record: HepG2 PPRE cis-element reporter, Attagene transcription factor profiling; actives raise or lower the signal. The procedure, abridged:
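Endogenous PPRE-driven transcription is measured in HepG2 cells carrying transfected multi-reporter constructs. Reporter transcripts are quantified by RT-PCR, HpaI digestion and capillary electrophoresis 24 h after dosing. DMSO baseline, bidirectional fit.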

The nature of assay [11]: ATG_RORE_CIS: Attagene CIS-FACTORIAL HepG2 Assay for human RAR-related Orphan Receptor Element (RORE) (AID 2282959). The following applies: HepG2 Attagene cis-factorial RORE reporter, mRNA; actives raise or lower the signal. The procedure, abridged:
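RORE reporter transcripts reflecting endogenous factor activity were read after 24 h compound exposure of transfected HepG2 cells, using reverse transcription, PCR, fluorescent labelling and capillary electrophoresis sizing. Gain or loss fitted against DMSO.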

Assay [12] can be described thus: ATG_Sox_CIS: Attagene CIS-FACTORIAL HepG2 Assay for human SRY-box transcription factor (SOX) (AID 2282960). The following applies: HepG2 Attagene cis-factorial SOX reporter, mRNA; actives raise or lower the signal. The method, boiled down:
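Reporter transcripts, measured by RT-PCR and capillary electrophoresis of labelled fragments, report endogenous SOX transcription factor activity. Transiently transfected human HepG2 cells receive chemical for 24 h; changes in either direction are fitted relative to DMSO.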

Assay [13] deals with Transcription factor Sp1 (Homo sapiens) (UniProt P08047). Briefly: ATG_Sp1_CIS: Attagene CIS-FACTORIAL HepG2 Assay for human Specificity Protein 1 (Sp1) (AID 2282961). The following applies: HepG2 Sp1 cis-reporter transcription, actives raise or lower the signal. The method, boiled down:
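Read-out is reporter transcript level, measured by RT-PCR and fluorescent capillary electrophoresis after 24 h chemical treatment. System: transiently transfected HepG2 cells reporting endogenous transcription factor activity; gain or loss fitted against DMSO baseline.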

Assay [14] can be described thus: ATG_SREBP_CIS: Attagene CIS-FACTORIAL HepG2 Assay for human Sterol Regulatory Element Binding (SREBP) (AID 2282962). The settings on record: HepG2 Attagene cis-factorial SREBP reporter, mRNA; actives raise or lower the signal. The procedure, abridged:
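In this cis-format assay, HepG2 liver cells express reporters controlled by promoter elements responsive to native transcription factors. Exposure lasts 24 h; reporter mRNA fluorescence from capillary electrophoresis gives the signal, fitted bidirectionally against DMSO.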

Assay [15] has as its target Signal transducer and activator of transcription 3 (Homo sapiens) (UniProt P40763). Briefly: ATG_STAT3_CIS: Attagene CIS-FACTORIAL HepG2 Assay for human Signal Transducer and Activator of Transcription 3 (STAT3) (AID 2282963). The settings on record: HepG2, Attagene cis-factorial STAT3 reporter transcription; actives raise or lower the signal. The procedure, abridged:
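Fluorescence intensity of 6-FAM-labelled reporter fragments, separated by capillary electrophoresis after RT-PCR, gave the signal. Cells were HepG2 transfected with cis-element reporter units and treated 24 h; fitting was bidirectional relative to DMSO.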

Assay [16] is described as follows: ATG_TA_CIS: Attagene CIS-FACTORIAL HepG2 Assay for human TA Basal Promoter (AID 2282964). The following applies: HepG2 Attagene CIS-factorial TA basal promoter reporter; actives raise or lower the signal. The method, boiled down: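 Steps: transfect HepG2 with MRTUs; dose 24 h; isolate RNA, DNase-treat, reverse-transcribe; PCR and FAM-label reporter cDNA; digest with HpaI 2h at 37 C; run capillary electrophoresis. Activity fitted both directions against DMSO.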

The nature of assay [17]: ATG_TCF_b_cat_CIS: Attagene CIS-FACTORIAL HepG2 Assay for human T-Cell-Factor with beta-catenin (TCF/b-cat) (AID 2282965). The settings on record: HepG2 TCF/beta-catenin cis-reporter transcription, actives raise or lower the signal. The method, boiled down:
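Cells of the HepG2 line carry transiently transfected reporter units whose promoters respond to endogenous factors. Twenty-four hours post-dosing, reporter mRNA induction is measured by fluorescent RT-PCR and capillary electrophoresis, with DMSO as baseline.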

Assay [18] in a line: ATG_TAL_CIS: Attagene CIS-FACTORIAL HepG2 Assay for human TAL Basal Promoter (AID 2282966).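 Note: background control endpoint measuring basal TAL promoter reporter mRNA not a specific factor.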 The settings on record: HepG2 Attagene cis-factorial TAL promoter reporter; actives raise or lower the signal. The method, boiled down:
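Basal-promoter background-control endpoint from a multiplexed HepG2 reporter panel. Cells were exposed 24 h, then reporter mRNA was read by RT-PCR/CE fluorescence and fitted in both directions relative to DMSO.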

Assay [19] in a line: ATG_TGFb_CIS: Attagene CIS-FACTORIAL HepG2 Assay for human Transforming Growth Factor (TGF) (AID 2282967). The settings on record: HepG2 Attagene CIS TGFb reporter, mRNA transcription; actives raise or lower the signal. The method, boiled down: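 Cells were dosed for 24 hours, after which total RNA was reverse-transcribed and reporter sequences amplified, labeled and sized by capillary electrophoresis. Activity was fitted in both directions against DMSO.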

A short description of assay [20]: ATG_VDRE_CIS: Attagene CIS-FACTORIAL HepG2 Assay for human Vitamin D Receptor Element (VDRE) (AID 2282968). The settings on record: HepG2 VDRE cis-reporter transcription, actives raise or lower the signal. The method, boiled down:
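Compounds were applied for 24 h to HepG2 cells transfected with promoter-regulated reporter units. Total RNA was reverse-transcribed, and reporter amplicons were fluorescently labelled and sized by capillary electrophoresis.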

Our source for the outcome and AC50 values is PubChem BioAssay (EPA / NIEHS).

Where “and” joins values, the source holds several entries; their conditions need not be identical. Identical values can stand only once. Some compounds were tested as several samples or in several runs, with calls that do not always agree. Calls of active or inactive are those of the source. Rule for the calls: active = hit-call score of the fitted dose curve at least 0.9, where 1 is the maximum; inactive = score below 0.9.

Signal transducer and activator of transcription 3 (Homo sapiens), sequence (P40763 whole entry, looked up, the tested form may be a part): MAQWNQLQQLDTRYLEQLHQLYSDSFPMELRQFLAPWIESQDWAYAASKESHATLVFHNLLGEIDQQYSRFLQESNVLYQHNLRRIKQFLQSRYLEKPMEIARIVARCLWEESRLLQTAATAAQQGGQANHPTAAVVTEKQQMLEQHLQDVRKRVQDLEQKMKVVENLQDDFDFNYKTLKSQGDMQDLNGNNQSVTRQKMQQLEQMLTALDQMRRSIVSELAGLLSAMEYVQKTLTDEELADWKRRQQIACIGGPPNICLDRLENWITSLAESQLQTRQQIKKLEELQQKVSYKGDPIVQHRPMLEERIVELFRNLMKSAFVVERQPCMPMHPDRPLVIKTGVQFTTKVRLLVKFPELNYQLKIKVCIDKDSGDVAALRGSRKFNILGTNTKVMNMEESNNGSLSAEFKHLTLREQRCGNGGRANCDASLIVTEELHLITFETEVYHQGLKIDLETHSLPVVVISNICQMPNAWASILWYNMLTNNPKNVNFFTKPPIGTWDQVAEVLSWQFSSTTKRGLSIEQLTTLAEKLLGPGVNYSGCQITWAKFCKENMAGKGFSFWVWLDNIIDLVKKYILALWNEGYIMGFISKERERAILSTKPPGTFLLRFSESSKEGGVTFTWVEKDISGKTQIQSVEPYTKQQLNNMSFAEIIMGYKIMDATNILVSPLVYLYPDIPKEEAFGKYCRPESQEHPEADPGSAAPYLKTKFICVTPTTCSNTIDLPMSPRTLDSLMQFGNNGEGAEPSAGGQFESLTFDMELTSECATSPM
Hepatocyte nuclear factor 6 (Homo sapiens), sequence (Q9UBC0 whole entry, looked up, the tested form may be a part): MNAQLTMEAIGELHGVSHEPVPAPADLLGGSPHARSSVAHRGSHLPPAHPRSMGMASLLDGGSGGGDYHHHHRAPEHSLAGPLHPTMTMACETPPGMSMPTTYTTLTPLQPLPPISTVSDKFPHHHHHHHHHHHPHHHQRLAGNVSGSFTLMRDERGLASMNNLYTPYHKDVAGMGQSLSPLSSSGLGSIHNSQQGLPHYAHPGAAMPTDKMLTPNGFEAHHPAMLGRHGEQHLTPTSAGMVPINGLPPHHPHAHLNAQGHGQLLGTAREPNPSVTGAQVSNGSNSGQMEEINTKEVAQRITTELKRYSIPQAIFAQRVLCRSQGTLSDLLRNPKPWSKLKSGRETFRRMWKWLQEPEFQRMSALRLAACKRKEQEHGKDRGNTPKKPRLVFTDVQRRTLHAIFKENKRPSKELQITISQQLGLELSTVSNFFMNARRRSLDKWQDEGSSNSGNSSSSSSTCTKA
Hypoxia-inducible factor 1-alpha (Homo sapiens), sequence (Q16665 whole entry, looked up): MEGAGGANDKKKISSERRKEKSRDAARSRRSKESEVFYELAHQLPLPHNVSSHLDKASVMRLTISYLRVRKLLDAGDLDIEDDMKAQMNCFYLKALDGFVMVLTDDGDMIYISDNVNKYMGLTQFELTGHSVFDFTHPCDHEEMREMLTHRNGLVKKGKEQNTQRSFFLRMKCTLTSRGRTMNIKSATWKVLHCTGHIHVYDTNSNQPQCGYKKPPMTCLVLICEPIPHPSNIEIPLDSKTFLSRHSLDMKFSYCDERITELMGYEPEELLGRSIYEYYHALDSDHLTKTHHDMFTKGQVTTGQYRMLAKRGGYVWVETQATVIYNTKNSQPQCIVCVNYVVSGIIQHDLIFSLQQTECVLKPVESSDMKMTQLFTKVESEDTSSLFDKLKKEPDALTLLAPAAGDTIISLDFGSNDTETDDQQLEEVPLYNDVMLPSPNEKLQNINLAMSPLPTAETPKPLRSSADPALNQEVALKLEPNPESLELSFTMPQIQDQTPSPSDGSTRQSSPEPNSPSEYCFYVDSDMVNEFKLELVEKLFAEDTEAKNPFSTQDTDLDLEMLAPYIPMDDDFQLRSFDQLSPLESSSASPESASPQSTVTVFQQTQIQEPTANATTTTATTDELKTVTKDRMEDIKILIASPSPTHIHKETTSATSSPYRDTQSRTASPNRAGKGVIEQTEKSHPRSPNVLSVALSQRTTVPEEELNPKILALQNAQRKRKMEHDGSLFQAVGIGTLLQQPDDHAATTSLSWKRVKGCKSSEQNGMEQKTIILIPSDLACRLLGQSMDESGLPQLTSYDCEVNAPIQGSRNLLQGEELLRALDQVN
Heat shock factor protein 1 (Homo sapiens), sequence (Q00613 whole entry, looked up, the tested form may be a part): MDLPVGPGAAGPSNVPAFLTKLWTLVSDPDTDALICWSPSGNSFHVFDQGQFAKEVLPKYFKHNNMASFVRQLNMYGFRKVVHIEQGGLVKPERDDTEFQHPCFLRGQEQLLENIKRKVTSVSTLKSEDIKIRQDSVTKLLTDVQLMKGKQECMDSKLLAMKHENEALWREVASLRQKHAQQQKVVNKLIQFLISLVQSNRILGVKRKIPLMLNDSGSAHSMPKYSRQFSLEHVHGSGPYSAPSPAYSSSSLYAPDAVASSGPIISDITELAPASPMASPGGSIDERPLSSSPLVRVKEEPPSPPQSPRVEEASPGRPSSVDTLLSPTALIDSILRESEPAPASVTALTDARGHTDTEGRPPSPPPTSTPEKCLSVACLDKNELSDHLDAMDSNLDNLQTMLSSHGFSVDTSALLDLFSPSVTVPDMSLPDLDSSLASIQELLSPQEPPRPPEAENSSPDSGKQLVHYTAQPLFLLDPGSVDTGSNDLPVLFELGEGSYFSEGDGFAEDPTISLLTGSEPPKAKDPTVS
Paired box protein Pax-6 (Homo sapiens), sequence (P26367 whole entry, looked up): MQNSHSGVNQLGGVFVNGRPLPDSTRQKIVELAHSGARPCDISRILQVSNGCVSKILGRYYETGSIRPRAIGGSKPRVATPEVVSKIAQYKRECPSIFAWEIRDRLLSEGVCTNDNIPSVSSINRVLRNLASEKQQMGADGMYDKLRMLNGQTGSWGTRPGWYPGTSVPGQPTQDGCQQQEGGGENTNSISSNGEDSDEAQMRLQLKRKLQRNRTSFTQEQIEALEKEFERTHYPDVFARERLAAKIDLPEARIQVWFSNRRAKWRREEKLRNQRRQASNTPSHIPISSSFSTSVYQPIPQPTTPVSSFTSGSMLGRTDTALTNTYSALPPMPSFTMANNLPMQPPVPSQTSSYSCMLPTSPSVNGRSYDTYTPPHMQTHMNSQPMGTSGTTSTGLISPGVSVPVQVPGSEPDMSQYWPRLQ
Transcription factor Sp1 (Homo sapiens), sequence (P08047 whole entry, looked up): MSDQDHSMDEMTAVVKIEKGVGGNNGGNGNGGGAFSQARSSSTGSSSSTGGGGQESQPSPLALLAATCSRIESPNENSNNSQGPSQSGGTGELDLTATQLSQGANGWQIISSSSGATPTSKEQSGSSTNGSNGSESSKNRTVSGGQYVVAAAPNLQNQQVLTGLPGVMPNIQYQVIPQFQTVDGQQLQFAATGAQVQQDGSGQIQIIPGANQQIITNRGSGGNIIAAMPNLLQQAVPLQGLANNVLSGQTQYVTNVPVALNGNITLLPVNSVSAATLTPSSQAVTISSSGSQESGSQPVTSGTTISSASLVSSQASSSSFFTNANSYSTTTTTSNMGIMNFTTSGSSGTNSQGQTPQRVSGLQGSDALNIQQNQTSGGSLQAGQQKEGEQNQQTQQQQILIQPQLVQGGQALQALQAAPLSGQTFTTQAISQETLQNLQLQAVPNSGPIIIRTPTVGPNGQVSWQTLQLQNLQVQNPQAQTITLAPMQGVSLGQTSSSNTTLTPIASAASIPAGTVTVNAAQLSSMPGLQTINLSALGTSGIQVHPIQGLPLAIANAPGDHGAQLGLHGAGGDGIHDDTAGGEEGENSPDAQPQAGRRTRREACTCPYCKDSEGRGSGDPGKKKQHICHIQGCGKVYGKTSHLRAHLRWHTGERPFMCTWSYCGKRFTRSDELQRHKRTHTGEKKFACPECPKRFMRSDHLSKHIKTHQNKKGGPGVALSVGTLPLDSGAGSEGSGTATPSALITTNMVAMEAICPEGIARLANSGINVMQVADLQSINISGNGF

Usually AC50 stands for the concentration at which the activity in the assay is half-maximal. For `c1ccc(CNc2ncnc3c2ncn3C2CCCCO2)cc1` (stereo not given), the outcome in [1], in [2], in assay [3], in assay [4], in assay [5] and in assay [6] was inactive. For the same compound, the outcome in assay [8], in assay [10], in assay [11], in assay [12], in [13] and in [14] was inactive. The call in [15], in assay [16], in assay [17], in assay [18] and in [19] was inactive. Moreover, the results for the AC50 in assay [7], in assay [9] and in [20] were 23.3 µM (active), 4.73 µM (active) and 22.9 µM (active), respectively.

Turning to `O=C1OC2(c3ccccc31)c1cc(I)c(O)c(I)c1Oc1c2cc(I)c(O)c1I`, the call in assay [1], in assay [2], in [3], in assay [4], in assay [5] and in assay [6] was inactive. In addition, the outcome in assay [7], in assay [8], in assay [11], in assay [12], in assay [13] and in [14] was inactive. For the same compound, the call in assay [15], in [16], in [17], in assay [18] and in [19] was inactive. For the same compound, the AC50 in assay [3] is 21.2 µM (active) and 34.4 µM (active); in [6] it was 36.3 µM (active) and 35.2 µM (active); in assay [7], 21 µM (active) and 18.6 µM (active); in [8] it was 37.6 µM (active); in [9], 12.8 µM (active) and 4.37 µM (active) and 8.03 µM (active); in assay [11], 34.5 µM (active) and 28.1 µM (active). In addition, the concentration at half-maximal activity (AC50) in [19] was 93.8 µM (active); in assay [20] it was 20.4 µM (active) and 23.8 µM (active) and 22 µM (active).

`CC=O`: the compound was classed as inactive in assay [1], in assay [2], in assay [3], in [4], in assay [5] and in assay [6]. Moreover, the result in assay [7], in assay [8], in assay [9], in assay [10], in assay [11] and in assay [12] was inactive. The compound was called inactive in [13], in assay [14], in assay [15], in assay [16], in assay [17] and in assay [18]. Moreover, the outcome in assay [19] and in assay [20] was inactive.

In the case of `CCO[Si](CCC1CCC2OC2C1)(OCC)OCC` (stereo not given), the call in assay [1], in assay [2], in assay [3], in assay [4], in assay [5] and in [6] was inactive. Further, the result in assay [7], in assay [8], in assay [9], in assay [10], in assay [11] and in assay [12] was inactive. Also, the call in assay [13], in [14], in assay [15], in [16], in assay [17] and in assay [18] was inactive. Also, the call in assay [19] and in assay [20] was inactive.

As to `CCN(CC)CC`, the compound was called inactive in [1], in [2], in [3], in assay [4], in assay [5] and in assay [6]. The outcome in assay [7], in assay [8], in assay [9], in assay [10], in [11] and in [12] was inactive. Moreover, the result in assay [13], in [15], in assay [16], in assay [17], in assay [18] and in assay [19] was inactive. The compound was called inactive in assay [20]. Further, the AC50 in [12] was 18.3 µM (active).
